The source made the active and inactive calls. Unless noted, the rule behind the calls is not given here.
Key:
[1] = HepG2 liver cancer cell viability effects, profiling panel, resazurin fluorescence, 24 h, PK04 Diversity Set (AID 1172); conditions: higher = more signal
[2] = basal S. cerevisiae growth modulation, no modifier, primary screen, OD600, strain BY4716, 24 h, basal condition (AID 1173); conditions: OD600, 24 h, higher = more signal, called active from +8 up or from −8 down
[3] = MM1S myeloma cell viability, profiling panel, resazurin fluorescence, basal, 24 h, PK04 Diversity Set (AID 1174); conditions: higher = more signal, called active from +8 up or from −8 down;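 note: MM1S multiple myeloma cell line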
[4] = molecular target: Dihydroorotate dehydrogenase (quinone), mitochondrial (Plasmodium falciparum (isolate 3D7)) (UniProt Q08210); assay: PfDHODH enzyme inhibitors, primary screen, biochemical, C-terminal His tag, absorbance 600 nm (AID 1175); conditions: DCIP absorbance 600 nm, higher = more signal, called active from +8 up or from −8 down;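 note: recombinant parasite enzyme with a five histidine tag at its C terminus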
[5] = P. aeruginosa biofilm formation inhibitors, primary screen, strain PAO1, LB-PBS medium, absorbance 600 nm (AID 1176); conditions: P. aeruginosa PAO1 growth/biofilm, A600, 12 h; higher = more signal
[6] = S. cerevisiae RM11-1a growth modifiers, primary screen, strain RM11-1a, OD600, basal, 24 h (AID 1177); conditions: OD600, 24 h, higher = more signal, called active from +8 up or from −8 down;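 note: cultures grown under basal conditions with no added stressor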
[7] = E. coli acrAB mutant growth effects, primary screen, E. coli filamentation inducers, strain DRC39, OD650, 24 h (AID 1178); conditions: higher = more signal, called active from +8 up or from −8 down;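 note: growth measured as culture turbidity by optical density at 650 nm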
[8] = E. coli acrAB mutant growth effects, primary screen, E. coli filamentation inducers, strain DRC39, OD650, 48 h (AID 1179);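 note: screen aims at cell division blockers that make cells filament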; conditions: E. coli DRC39 delta-acrAB growth, higher = more signal, called active from +8 up or from −8 down
[9] = RPMI8226 myeloma cell viability, profiling panel, resazurin fluorescence, basal, 24 h, PK04 Diversity Set (AID 1180); conditions: higher = more signal;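 note: RPMI8826 multiple myeloma cell line at 5000 cells per well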
[10] = molecular target: E3 ubiquitin-protein ligase XIAP (Homo sapiens) (UniProt P98170); assay: XIAP binders, primary screen, biophysical, small-molecule microarray, fluorescence 635 nm (AID 1181); conditions: small-molecule microarray binding, higher = more signal;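 note: score merges 667 nm emission and signal to noise over triplicate slides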
[11] = test system: XIP peptide (Xip251-270) binding; assay: small-molecule binders of XIP peptide, primary screen, biochemical, small-molecule microarray, fluorescence 635/667 nm, 0.1 µg/mL protein (AID 1182); conditions: fluorescent protein binding, 635 nm, higher = more signal, called active from +8 up or from −8 down
XIP peptide (Xip251-270) = assay: small-molecule binders of XIP peptide, primary screen, biochemical, small-molecule microarray, fluorescence 635/667 nm, 0.5 µg/mL protein (AID 1183); conditions: small-molecule microarray binding, fluorescence 635 nm; higher = more signal
[12] = Plasmodium falciparum growth inhibition, primary screen, strain 3D7, DAPI fluorescence, 100 nL (AID 1184);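 note: parasites grown inside human red blood cells in medium with human serum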; conditions: P. falciparum 3D7 growth, 3 d, higher = more signal
[13] = molecular target: Homeobox protein Hox-A13 (Mus musculus) (UniProt Q62424); assay: inhibitors of HoxA13-DNA binding, primary screen, biochemical, fluorescence polarization, labeled oligonucleotide (AID 1185); conditions: 15 min, higher = more signal, called active from +8 up or from −8 down
[14] = inhibitors of hydroxyurea-induced Chk1 phosphorylation, primary screen, imaging, HeLa, phospho-Chk1 antibody, percent positive cells (AID 1186); conditions: hydroxyurea-induced phospho-Chk1 immunofluorescence imaging, higher = more signal
[15] = inhibitors of hydroxyurea-induced Chk1 phosphorylation, primary screen, imaging, HeLa, phospho-Chk1 nuclear intensity (AID 1187); conditions: hydroxyurea-induced phospho-Chk1 immunofluorescence imaging, higher = more signal

Homeobox protein Hox-A13 (Mus musculus), sequence (Q62424 whole entry, looked up): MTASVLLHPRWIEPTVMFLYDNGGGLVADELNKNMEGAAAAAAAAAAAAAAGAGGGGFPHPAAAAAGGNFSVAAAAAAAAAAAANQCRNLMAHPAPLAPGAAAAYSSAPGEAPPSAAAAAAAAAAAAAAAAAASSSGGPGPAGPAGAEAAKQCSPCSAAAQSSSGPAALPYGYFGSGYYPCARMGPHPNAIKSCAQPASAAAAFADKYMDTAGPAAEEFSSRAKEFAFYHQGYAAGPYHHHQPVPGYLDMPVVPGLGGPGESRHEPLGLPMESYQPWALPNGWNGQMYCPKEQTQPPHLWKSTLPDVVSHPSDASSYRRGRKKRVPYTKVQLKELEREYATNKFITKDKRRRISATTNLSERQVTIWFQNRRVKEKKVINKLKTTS
E3 ubiquitin-protein ligase XIAP (Homo sapiens), sequence (P98170 whole entry, looked up): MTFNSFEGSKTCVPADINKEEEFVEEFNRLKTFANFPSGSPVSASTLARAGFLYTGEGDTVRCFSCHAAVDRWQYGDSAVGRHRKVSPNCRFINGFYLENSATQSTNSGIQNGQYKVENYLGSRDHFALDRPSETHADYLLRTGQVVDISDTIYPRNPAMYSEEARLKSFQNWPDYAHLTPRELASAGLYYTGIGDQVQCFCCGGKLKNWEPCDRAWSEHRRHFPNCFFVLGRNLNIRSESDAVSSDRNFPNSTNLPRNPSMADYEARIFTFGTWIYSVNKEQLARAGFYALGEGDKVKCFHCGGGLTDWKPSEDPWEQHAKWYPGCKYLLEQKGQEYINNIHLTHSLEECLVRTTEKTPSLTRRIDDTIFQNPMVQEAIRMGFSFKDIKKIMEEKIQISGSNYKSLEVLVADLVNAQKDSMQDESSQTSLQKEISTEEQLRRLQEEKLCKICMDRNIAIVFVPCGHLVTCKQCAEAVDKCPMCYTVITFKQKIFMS
Dihydroorotate dehydrogenase (quinone), mitochondrial (Plasmodium falciparum (isolate 3D7)), sequence (Q08210 whole entry, looked up): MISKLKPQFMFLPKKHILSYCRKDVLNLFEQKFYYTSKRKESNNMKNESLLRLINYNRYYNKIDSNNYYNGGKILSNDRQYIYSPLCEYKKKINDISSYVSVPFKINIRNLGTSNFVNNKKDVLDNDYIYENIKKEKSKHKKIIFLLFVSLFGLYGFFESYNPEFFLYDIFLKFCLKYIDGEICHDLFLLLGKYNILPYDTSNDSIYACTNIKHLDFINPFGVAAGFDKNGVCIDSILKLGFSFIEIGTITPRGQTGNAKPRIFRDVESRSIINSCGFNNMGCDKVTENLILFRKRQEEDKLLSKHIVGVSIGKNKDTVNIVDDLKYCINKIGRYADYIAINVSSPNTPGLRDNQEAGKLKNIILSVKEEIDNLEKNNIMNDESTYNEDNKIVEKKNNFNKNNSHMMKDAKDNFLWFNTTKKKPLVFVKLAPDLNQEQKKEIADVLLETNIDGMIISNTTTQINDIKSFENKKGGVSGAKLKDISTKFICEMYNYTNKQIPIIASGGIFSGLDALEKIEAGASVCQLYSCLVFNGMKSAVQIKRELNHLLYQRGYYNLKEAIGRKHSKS

Row | SMILES | z-score [1] | z-score [2] | z-score [3] | composite z-score [4] | z-score [5] | z-score [6] | z-score [7] | z-score [8] | z-score [9] | composite z-score [10] | composite z-score [11] | composite z-score (XIP peptide (Xip251-270)) | z-score [12] | z-score [13] | z-score [14] | z-score [15]
1 | Cc1ccc(S[C@]2(C(=O)NCC(C)C)CC(=O)N(C(C)C)[C@@H]2c2ccc(CO)cc2I)cc1 | -0.16 | -2.09 (inactive) | -1.52 (inactive) | -0.332 (inactive) | -0.288 (inactive) | -0.91 (inactive) | 0.485 (inactive) | -0.117 (inactive) | -1.8 | -0.128 | 0.708 (inactive) | 0.689 | -1.12 | -2.86 (inactive) | -0.187 (inactive) | 0.023 (inactive)
2 | C[N+](C)(C)CCCC[C@@H]1NC(=O)[C@H]2C[C@@H](C(=O)O)[C@@H](c3ccc(O)cc3)N2C1=O | 0.363 | -1.58 (inactive) | 1.03 (inactive) | -0.406 (inactive) | 0.475 (inactive) | -0.944 (inactive) | 1.38 (inactive) | 1.57 (inactive) | 0.925 | -0.0595 | 0.154 (inactive) | 0.274 | 0.115 | -1.42 (inactive) | -0.349 (inactive) | -0.313 (inactive)
3 | COC(=O)[C@@]1(Cc2ccc(OC)cc2)[C@H]2c3cc(C(=O)N(C)C)n(Cc4c(CO)[nH]cc(C)c4=O)c3C[C@H]2CN1C(=O)c1ccccc1 | -0.548 | -0.0117 (inactive) | -1.06 (inactive) | -0.501 (inactive) | 0.371 (inactive) | -0.463 (inactive) | -0.897 (inactive) | -0.542 (inactive) | -0.717 | -0.127 | -0.582 (inactive) | 0.349 | -0.116 | -3.64 (inactive) | 0.54 (inactive) | 0.376 (inactive)
4 | COc1ccc(CCNC(=O)[C@@H]2c3ccccc3C(=O)N(Cc3cc(F)cc(C(F)(F)F)c3)[C@H]2c2ccc(CO)cc2)cc1 | -0.162 | -0.314 (inactive) | 0.821 (inactive) | -0.179 (inactive) | -0.121 (inactive) | -0.209 (inactive) | 0.746 (inactive) | 0.387 (inactive) | 1.16 | -0.0835 | 0.614 (inactive) | 0.906 | -1.42 | -3.95 (inactive) | -0.0525 (inactive) | 0.275 (inactive)
5 | O=C1NC(=O)C2C1C=CC(C(O)C(O)CO)N2Nc1ccccn1 (centres undefined) | -0.908 | 0.802 (inactive) | -0.872 (inactive) | -0.683 (inactive) | 1.11 (inactive) | -0.645 (inactive) | -0.0259 (inactive) | 0.61 (inactive) | -0.885 | -0.195 | -0.325 (inactive) | 0.129 | 0.488 | -0.781 (inactive) | -0.163 (inactive) | -0.239 (inactive)
6 | COCCOC(=O)N1C(=O)[C@@]2(c3cc(C#CCNC(N)=O)ccc31)[C@H](C(=O)N1CCN(c3ncccn3)CC1)[C@H]1C(=O)O[C@H](c3ccccc3)[C@H](c3ccccc3)N1[C@@H]2c1ccc(O)cc1 | -0.203 | -0.171 (inactive) | 0.0034 (inactive) | 0.386 (inactive) | 1.13 (inactive) | -0.34 (inactive) | 0.589 (inactive) | 1.15 (inactive) | 0.436 | -0.0129 | -0.417 (inactive) | 0.288 | 0.614 | -0.508 (inactive) | -0.171 (inactive) | -0.206 (inactive)
7 | CCOC(=O)C1=CC[C@@H](c2ccccc2)N(S(=O)(=O)c2ccc(C)cc2)[C@@H]1C#N | 0.794 | -1.95 (inactive) | -1.43 (inactive) | -1.21 (inactive) | -0.088 (inactive) | 0.455 (inactive) | -0.337 (inactive) | 0.831 (inactive) | -1.57 | -0.207 | 0.216 (inactive) | 0.423 | -0.465 | -4.26 (inactive) | -1.95 (inactive) | -2.5 (inactive)
8 | C=CCC(OC(C)=O)[C@@H]1[C@@H](N(Cc2cccc3ccccc23)C(=O)c2ccc(C)cc2)c2cc(OCCCO)ccc2N1C(=O)Cc1ccc2ccccc2c1 (some centres undefined) | 0.0546 | -1.34 (inactive) | 0.802 (inactive) | -2.08 (inactive) | 0.0642 (inactive) | -1.31 (inactive) | 0.72 (inactive) | 1.28 (inactive) | 0.608 | 0.0264 | -0.929 (inactive) | 0.0814 | -0.145 | -0.0782 (inactive) | -0.648 (inactive) | -0.416 (inactive)
9 | COC(=O)[C@@]1(Cc2ccc(F)cc2)[C@H]2c3cc(C(=O)N(C)C)n(Cc4cccc5ccccc45)c3C[C@H]2CN1C(=O)c1ccccc1 | -0.488 | 1.91 (inactive) | -1.32 (inactive) | -0.0341 (inactive) | 1.75 (inactive) | 1.75 (inactive) | -0.609 (inactive) | -0.707 (inactive) | -1.04 | 1.6 | 0.0361 (inactive) | 0.891 | -1.51 | -4.81 (inactive) | 0.406 (inactive) | 0.252 (inactive)
